Hits are enriched below; roughly 19% of the tested compounds scored in any of these assays.
TDP1 cell noCPT – qHTS for Inhibitors of human tyrosyl-DNA phosphodiesterase 1 (TDP1): qHTS in cells in absence of CPT; DT40 Tdp1-/- hTDP1 cells, no CPT, ATP luminescence, 48 h; Potency, µM (series often up to 46.2 µM), inactives show at the highest dose activity change, negative = growth inhibition, most hits filed as inhibitors; 15% of 420,000 active; AID 686978, 2013; further: potency means the concentration at half of the fitted maximal effect; nearly all actives have a fitted effect of over 55% in size
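Chicken DT40 Tdp1-/- cells stably complemented with human TDP1 were seeded at 400 cells/well with DMSO in place of 20 nM camptothecin. After compound pinning, cells grew at least 48 hr at 37 °C; viability read by CellTiter-Glo luminescence.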
ELG1 repair inh – inhibitors of ELG1-dependent DNA repair in HEK293T cells; HEK293T ELG1-luciferase reporter, luminescence, 16 h; DNA damage induced by 5-fluorouridine; Potency, µM (top dose mostly 46.1 µM), for inactives: top-dose activity change, negative = inhibition, usual class: inhibitors; 2.3% of 330,000 active; AID 504467; further: potency means the concentration at half of the fitted maximal effect; nearly all actives have a fitted effect of over 55% in size
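DMSO vehicle served as the neutral condition. Each well held 2,000 cells given 5-fluorouridine plus compound; after 16 hr at 37 °C/5% CO2, ONE-Glo was added and luciferase measured 30 min later.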
IL1B secr inh – inhibitors of inflammasome signaling (IL-1 beta secretion). activity change, % at 57.5 µM. 4.7% of 360,000 active. THP-1 LPS/ATP IL-1B secretion, AlphaLISA, 16 h; stronger effect = lower value; in the data active means activity change below about -50%; inconclusive means mostly about -30% to -49%
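THP-1 cells pretreated 1 hr with compounds (up to 57.5 uM final), then stimulated with LPS (250 ng/mL final) plus ATP (1.25 mM final); secreted IL-1B measured by AlphaLISA after 16 hr, decreased signal indicating inhibition.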
TDP1 block – blocks human tyrosyl-DNA phosphodiesterase 1; Potency, µM (titrated, usually from 130 µM), for inactives: at the highest dose activity change, negative = inhibition, actives largely listed as inhibitors; Q9NUW8; recombinant TDP1, AlphaScreen DNA substrate cleavage; 0.28% of 350,000 active; further: potency means the concentration at half of the fitted maximal effect; nearly all actives have a fitted effect of over 40% in size
Target sequence (Q9NUW8 whole entry, looked up): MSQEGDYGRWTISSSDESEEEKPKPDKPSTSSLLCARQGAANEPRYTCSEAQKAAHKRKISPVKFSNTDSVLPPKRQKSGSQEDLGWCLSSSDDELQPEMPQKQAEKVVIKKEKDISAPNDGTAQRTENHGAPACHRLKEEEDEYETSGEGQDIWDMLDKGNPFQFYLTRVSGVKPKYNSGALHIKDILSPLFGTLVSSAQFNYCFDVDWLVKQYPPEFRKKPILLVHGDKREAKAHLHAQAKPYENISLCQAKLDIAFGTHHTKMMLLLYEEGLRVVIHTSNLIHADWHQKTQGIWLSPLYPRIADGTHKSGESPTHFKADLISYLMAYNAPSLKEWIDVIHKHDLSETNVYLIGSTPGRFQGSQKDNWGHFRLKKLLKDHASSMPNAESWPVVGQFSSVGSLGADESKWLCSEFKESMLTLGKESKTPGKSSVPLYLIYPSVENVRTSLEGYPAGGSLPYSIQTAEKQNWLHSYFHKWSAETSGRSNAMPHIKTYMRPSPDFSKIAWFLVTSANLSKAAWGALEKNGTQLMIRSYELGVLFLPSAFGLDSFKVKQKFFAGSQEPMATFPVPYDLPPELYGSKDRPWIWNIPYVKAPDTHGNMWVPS
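Signal: AlphaScreen proximity between streptavidin donor and anti-FITC acceptor beads on intact substrate. Reaction: Tdp1 1 nM, substrate 15 nM final, 5 min RT after 15 min compound preincubation.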
DT40 TDP1 CPT – DT40-hTDP1 cell growth loss with CPT. Potency, µM (series often up to 46.2 µM), without a hit: at the highest dose activity change, negative = growth inhibition, most hits filed as inhibitors. 12% of 420,000 active. chicken DT40 Tdp1-/-;hTDP1 cells + 20 nM CPT, ATP luminescence, 48 h; further: potency means the concentration at half of the fitted maximal effect; nearly all actives have a fitted effect of over 55% in size
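Cell growth measured by CellTiter-Glo luminescence after a minimum 48 h, 37 C compound exposure with 20 nM CPT in Tdp1-knockout DT40 cells stably expressing hTDP1, seeded 400/well; qHTS titration format.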
Giardia killer – kills Giardia lamblia | AID 540267 | activity change, % at 7.66 µM, hits read low | Giardia lamblia trophozoite viability | 0.15% of 340,000 active; in the data active means activity change below about -80%; inconclusive means between about -30% and that limit;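 further: parasites exposed to compound for two days anaerobically before the ATP read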
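Trophozoite viability was measured as ATP-dependent luminescence, read 15-30 min after reagent addition. Before that, parasites at 100 cells/well were exposed to compounds for 48 h, anaerobically, at 37 deg C.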
* marks the source's active call; other numbers are inactive results; ? = inconclusive; / = no result given; [ ] = remark or other dose. Unless noted, the call rests on the fitted dose curve; in most records, active means well fitted curve in the direction sought with a large enough effect; inconclusive means small, poorly fitted or top-dose-only effect, or another doubt; inactive means no such curve, though single readings can be large; an effect the other way counts as inactive or inconclusive. On the % scale 0 is the no-effect control and ±100 the full control effect.

SMILES | TDP1 cell noCPT | ELG1 repair inh | IL1B secr inh | TDP1 block | DT40 TDP1 CPT | Giardia killer
CC[N+]1(C)CCC(O)(/C=C/c2ccccc2)C(C(=O)/C=C/c2ccccc2)C1 (stereo not given) | 0.13µM* | / | -102* | / | 0.033µM* | -1
COC(=O)[C@H](Cc1ccccc1)NC(=O)O[C@@H]1Cc2cc(OC)ccc2O[C@H]1c1cccc(OC)c1 | / | / | / | 0% | / | /
NC(=S)N=Nc1c(O)n(CCCl)c2ccccc12 | 2.6µM* | -2% | -8 | 6% | 13µM* | -8
O=S(=O)(c1ccccc1)N1CCN(S(=O)(=O)c2ccc(F)cc2)CC1 | -11% | -19% | -11 | / | 1% | 26
CCn1nc(C)c(CCN(C)C(=O)Nc2ccc(C)c(Cl)c2)c1C | ? | / | / | 1% | ? | /
CC(=O)c1cccc(OCC(=O)N2CCN(c3ccc(C(F)(F)F)cn3)CC2)c1 | 15µM* | ? | -2 | 6% | ? | -7
O=C(Nc1ccc(Cl)cc1)C1=Cc2ccccc2OC1 | 23µM* | ? | -27 | 3% | ? | 15
CSc1cccc(NS(=O)(=O)c2ccc3c(c2)CCN3C(C)=O)c1 | 3.7µM* | ? | -12 | / | 9.2µM* | 18
CC(=O)c1cccc(NC(=O)C2CCCN(S(=O)(=O)c3ccc(F)cc3)C2)c1 (stereo not given) | ? | ? | -19 | 5% | ? | 6
Cc1ccc(/C=C/C(=O)Nc2ccccc2C(N)=O)o1 | 10µM* | / | / | -1% | ? | /
CC(=O)c1ccc(NC(=O)c2sc(-n3nc(C)c(Cc4ccc5c(c4)OCO5)c3C)nc2C)cc1 | 16µM* | / | / | -7% | 16µM* | /
COc1ccc(NC(=O)Cn2cnc3ccc(S(=O)(=O)N4CCC(C)CC4)cc3c2=O)c(OC)c1 | -21% | / | / | 3% | ? | /
CCOc1ccc(NC(=O)c2ccc(F)c(S(=O)(=O)N(CC)Cc3ccccc3)c2)cc1 | 21µM* | / | / | 8% | 15µM* | /
Cn1c(SCC(=O)c2c(N)n(C)c(=O)n(C)c2=O)nnc1-c1ccccc1 | -25% | 26% | 4 | 4% | -1% | 9
O=C(O)CCC(=O)Nc1nc2nccc(-c3ccccc3)n2n1 | -7% | 3% | -8 | 5% | -9% | 40
S=C1NCN(Cc2ccco2)CN1 | 3% | 11% | -6 | 3% | 4% | -4
CC1CCN(S(=O)(=O)c2ccc(C(=O)Nc3nnc(C4=COCCO4)o3)cc2)CC1 | ? | ? | 71 | 4% | 23µM* | 12
CC(C)(C)OC(=O)N1CCC(c2c(C(=O)NC3CC3)cnn2-c2ccc(Cl)cc2)CC1 | -16% | 2% | 16 | 2% | ? | -8
O=C(CCN1CCN(Cc2ccccc2)CC1)Nc1cccc(Br)c1 | 16µM* | -12% | -16 | / | 16µM* | -6
CC(=O)Oc1ccc(-c2cccc(C(=O)OCC(=O)Nc3ccccc3Oc3ccccc3)c2)cc1 | 18µM* | ? | 16 | 4% | -27% | 12
COc1ccc(C2=NS(=O)(=O)N(C)C(C(=O)NC3CCCC3)=C2)cc1 | ? | 2% | 18 | / | -9% | -21
O=C(CNC1CCCCC1)Nc1cccc(C(F)(F)F)c1 | -2% | -7% | -77* | 3% | -1% | 23
O=C(CCCOc1ccc(Br)cc1)NCCc1ccc(OC(F)F)cc1 | -25% | -10% | -8 | 2% | -13% | -7
O=C(O)c1ccccc1OS(=O)(=O)O | / | / | / | 5% | / | /
CS(=O)(=O)N(CC(=O)NCc1ccc2c(c1)OCO2)Cc1ccccc1 | 21µM* | 7% | -5 | -1% | 29µM* | 3
SMILES | TDP1 cell noCPT | ELG1 repair inh | IL1B secr inh | TDP1 block | DT40 TDP1 CPT | Giardia killer
CCOc1ccc(NC(=O)c2oc3ccccc3c2NC(=O)c2cc3ccccc3o2)cc1 | ? | / | / | 4% | -26% | /
Cc1ccc(Cn2ccnc2SCC(=O)Nc2nc3ccccc3s2)cc1 | -14% | / | / | 13% | -19% | /
COc1ccc(-c2ncnc(C(F)(F)F)c2-c2csc(C)n2)c(O)c1 | 7% | 3% | 25 | 2% | -18% | ?
Nc1nc(Cl)cc(-c2ccccc2)n1 | -15% | 17% | -50* | 5% | 3% | 29
Cc1ccc(-n2ncc(C(=O)Nc3ccc(C)c(F)c3)c2C2CCN(C(=O)OC(C)(C)C)CC2)cc1C | ? | / | / | -1% | ? | /
COc1ccccc1/C=C/C(=O)NCCC1=CCCCC1 | -25% | ? | -50* | -3% | -28% | -5
Cc1ccc(CSCC(=O)Nc2cc(S(=O)(=O)N3CCOCC3)ccc2OCC(F)(F)F)cc1 | -6% | / | 12 | / | ? | 20
COc1cccc(C(NC(C)=O)c2nc(-c3ccc(F)cc3OC)cs2)c1 (stereo not given) | ? | / | 4 | / | ? | /
COc1ccccc1-c1ccc(/C=C2/C=C(C)OC2=O)o1 | 10µM* | 9% | -6 | 5% | 13µM* | 7
Cc1cccc(/C=N/Nc2nncc3ccccc23)c1 | ? | ? | -19 | 5% | -3% | -23
CC1(Cc2cccc(C(F)(F)F)c2)C(=O)Nc2c(Cl)cccc21 (stereo not given) | ? | / | 10 | / | ? | /
CCOc1ccc(S(=O)(=O)N2CCC(C(=O)N3CCc4ccccc4C3)CC2)cc1 | 15µM* | ? | -19 | 3%[56.1 µM] | ? | 4
Cc1c(C(=O)Nc2ccccc2Br)oc2ccc(S(=O)(=O)N3CCCCCC3)cc12 | ? | / | / | 3% | ? | /
Cc1cc(=O)[nH]c(N/N=C/c2ccc(OC(=O)c3ccco3)cc2)n1 | -3% | 15% | -9 | -7% | -12% | -6
COc1ccc(/C=C/C(=O)Nc2cccc(S(=O)(=O)N3CCCC3)c2)cc1OC | 21µM* | ? | -27 | 8% | ? | 6
CC(=O)C1=CCC(c2ccccc2)N(S(=O)(=O)c2ccccc2C)C1 (stereo not given) | 21µM* | / | 9 | / | ? | /
CCCNC(=O)CN1C(=O)c2c(c3ccccc3n2C)C1c1ccc(OC)cc1 (stereo not given) | 13µM* | / | / | 3% | ? | /

Screening results (PubChem BioAssay)
